Screening data deposited in PubChem BioAssay by National Center for Advancing Translational Sciences (NCATS).
Shiga toxin inh – blocks Shiga toxin action in Vero cells. Vero cells, Shiga toxin protein synthesis inhibition reporter. inhibition, % at 38.7 µM. 9.2% of 290,000 active; in the data active = inhibition mostly above about 28%, no sharp cut-off; inactive = mostly below about 43%; also: 0% is about no effect
Sm TGR inh – blocks Schistosoma mansoni thioredoxin glutathione reductase; AID 485364; Potency, µM (highest dose often 114 µM), for inactives: at the highest dose activity change, negative = inhibition, usual class: inhibitors; 3% of 360,000 active; purified TGR, DTNB reduction, TNB absorbance 405 nm; Q962Y6; active = well fitted inhibition curve with a large enough effect; inconclusive = small, poorly fitted or top-dose-only effect; inactive = no such curve, though single readings can be large or run the other way; also: potency is read from the fitted curve at half-maximal effect; % is scaled to controls: 0 for no effect and ±100 for the full control effect; nearly all actives have a fitted effect of over 60% in size
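First, TGR (20 nM dispensed) and NADPH were mixed with compound. Second, a 15 min room-temperature incubation followed. Third, further NADPH and then DTNB were added to start the reaction. Finally, TNB absorbance was monitored kinetically.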
FMDV inh – antivirals against foot and mouth disease virus. FMDV antiviral cell-based qHTS. Potency, µM (series often up to 57.9 µM), for the others: top-dose activity change, negative = inhibition, actives largely listed as inhibitors. 1.2% of 410,000 active; calls by dose curve; tested in HEK293T cells; also: read-out not given here; potency is read from the fitted curve at half-maximal effect; % is scaled to controls: 0 for no effect and ±100 for the full control effect; nearly all actives have a fitted effect of over 45% in size
CHX counter – affects cycloheximide protein synthesis inhibition readout, counter-screen | max response, % | 12% of 300,000 active | cell reporter, cycloheximide protein synthesis inhibition counterscreen; in the data active = max response mostly above about 13%, no sharp cut-off; inactive = mostly below about 14%; also: read at 38.3 µM for the half of the compounds with a filed dose; 0% is about no effect
Numbers without * were called inactive. Shown are actives, neighbours in structure and some others; about 12% of the full set was active somewhere.

Results for CNc1cccc(-c2ccc(C(C)=O)s2)n1 ?
FMDV inh: 30%

Results for O=C(/C=C/c1cccs1)Nc1scc(-c2ccccc2)c1C(=O)O ?
Shiga toxin inh: 92*; Sm TGR inh: -29%; FMDV inh: -15%; CHX counter: 44*

What do the screens show for `CC(=O)c1ccc(NC(=O)CSc2nccn2CCc2ccccc2)cc1`?
Shiga toxin inh: 88*; Sm TGR inh: -1%; FMDV inh: 34%; CHX counter: 33*

What do the screens show for `Cc1ccc(-c2nn3c(C)nnc3c3ccccc23)cc1S(=O)(=O)NCc1ccco1`?
Shiga toxin inh: 37*; Sm TGR inh: inconclusive; CHX counter: 51*

How did Oc1ccc(NCc2ccccc2OCc2ccccc2Cl)cc1 do in these assays?
Sm TGR inh: 35µM*; FMDV inh: 3%

How did O=C(Cc1ccc(-c2ccccc2)cc1)NCCS(=O)(=O)N1CCN(c2ccccc2)CC1 do in these assays?
Sm TGR inh: -11%; FMDV inh: 8%

Results for COc1cc2c(cc1OC)C(c1ccccc1)N(C(=O)CCl)CC2 (stereo not given) ?
Shiga toxin inh: -21; Sm TGR inh: 4µM*; FMDV inh: 7.1µM*; CHX counter: -1

How did C/C(CC(=O)NC12CC3CC(CC(C3)C1)C2)=N\NC(=O)c1ccc(C)cc1 do in these assays?
Shiga toxin inh: 18*; Sm TGR inh: 0%; FMDV inh: -9%; CHX counter: 10*

What do the screens show for `CCCCN(CC)CCCNC(=O)CCN1N=C(c2ccc(OC)cc2)CCC1=O`?
Sm TGR inh: -12%; FMDV inh: 0%

Results for O=c1c(-c2ccccc2)nc2cnc(Oc3cccc(Cl)c3)nc2n1C[C@H]1CCCO1 ?
FMDV inh: -14%

Results for Cn1c(C(=O)NCc2ccccc2Cl)cc2sc(Cl)cc21 ?
Sm TGR inh: 7%; FMDV inh: 12%

How did FC(F)(F)c1ccccc1-c1ccc2ncnc(NC3CCNCC3)c2c1 do in these assays?
FMDV inh: -14%

How did CSc1ccc(/C=N/n2c(C)cc(C)cc2=O)cc1 do in these assays?
Shiga toxin inh: 112*; Sm TGR inh: inconclusive; FMDV inh: 59%; CHX counter: 27*

How did O=C(Nc1ccc(NC(=O)C2CC2)nc1)c1cccc(F)c1 do in these assays?
Shiga toxin inh: 59*; Sm TGR inh: -3%; FMDV inh: 48%; CHX counter: 47*

What do the screens show for `CCOC(=O)c1cc(-c2ccccc2)n(CC(=O)NCc2ccccc2OC)c1C`?
Sm TGR inh: 15%; FMDV inh: -10%

Results for CCOC(=O)c1cnc2c(OC)cccc2c1Nc1cccc(O)c1 ?
Sm TGR inh: -12%; FMDV inh: 25µM*

How did Cc1ccc2cc3cc(C(=O)NCCCN4CCCC4)oc3nc2c1 do in these assays?
Shiga toxin inh: 1; Sm TGR inh: -21%; FMDV inh: -19%; CHX counter: 1

What do the screens show for `CC(C)(C)NCC(=Cc1ccccc1)C(=O)c1ccccc1`?
FMDV inh: 8.9µM*

What do the screens show for `CC1=C(C(=O)Nc2ccc(Cl)cc2)C(c2cccs2)n2nc(SCc3cccc(Cl)c3)nc2N1` (stereo not given)?
Sm TGR inh: 0%; FMDV inh: 15%

What do the screens show for `COc1cccc(CNc2ncnc3cc(Cl)ccc23)c1`?
Shiga toxin inh: -8; FMDV inh: inconclusive; CHX counter: -3

What do the screens show for `CCC(C)(C)C1CCC2(CC1)NC(=O)N(CC(=O)N(C)CC(=O)Nc1ccccc1C(F)(F)F)C2=O` (stereo not given)?
Shiga toxin inh: 53*; Sm TGR inh: 3%; FMDV inh: inconclusive; CHX counter: 58*

Results for CC1Cc2cc(S(=O)(=O)CCC(=O)Nc3ccc(OC(F)(F)F)cc3)ccc2N1C(=O)C1CC1 (stereo not given) ?
Sm TGR inh: -1%; FMDV inh: inconclusive

How did Cc1ccc2oc(=O)c3cc(C(=O)NCCCOC(C)C)sc3c2c1 do in these assays?
Sm TGR inh: -1%; FMDV inh: 7%

How did COc1ccc(C(C)=O)cc1COC(=O)c1cnc(Cl)c(Cl)c1 do in these assays?
Shiga toxin inh: -15; Sm TGR inh: 1.4µM*; FMDV inh: inconclusive; CHX counter: 1

Results for Cc1ccccc1C(=O)N1CCN(c2ccc(NC(=S)NC(=O)c3ccco3)cc2)CC1 ?
Shiga toxin inh: -3; Sm TGR inh: inconclusive; FMDV inh: 25µM*; CHX counter: 1

How did CC(C)COc1ccc(C(=O)N2CCCCC2CCN2CCOCC2)cc1 (stereo not given) do in these assays?
Sm TGR inh: -1%; FMDV inh: -3%

How did COc1cc(/C=C2\C(=O)N(c3ccccc3)N=C2C)ccc1Oc1ccc([N+](=O)[O-])cc1[N+](=O)[O-] do in these assays?
Shiga toxin inh: -3; Sm TGR inh: 14µM*; FMDV inh: inconclusive; CHX counter: 15

What do the screens show for `O=C(c1ccc(F)c(F)c1)N1CCCc2ccccc21`?
Shiga toxin inh: 1; Sm TGR inh: 5%; FMDV inh: -4%; CHX counter: -4

What do the screens show for `O=C(CCS(=O)(=O)c1ccccc1)N1CCN(c2ccccc2F)CC1`?
Shiga toxin inh: 110*; Sm TGR inh: 1%; FMDV inh: 41%; CHX counter: 35*

How did COc1ccc(N2CCN(C(=O)c3ccc(Cn4c(=S)[nH]c5ccc(N6CCOCC6)cc5c4=O)cc3)CC2)cc1 do in these assays?
Shiga toxin inh: 87*; Sm TGR inh: 8%; FMDV inh: 51%; CHX counter: 40*

How did COc1ccccc1N1CCN(c2nc(-c3ccc(C)cc3)nc3ccccc23)CC1 do in these assays?
Sm TGR inh: 13%; FMDV inh: inconclusive

How did Cc1nc(C(C)N(C)Cc2nc(-c3ccc4c(c3)OCO4)no2)c(C)s1 (stereo not given) do in these assays?
Shiga toxin inh: 45; Sm TGR inh: -18%; FMDV inh: -4%; CHX counter: 51*

Results for O=C(Nc1ccccc1)c1cnc[nH]1 ?
Shiga toxin inh: 67*; Sm TGR inh: 8%; FMDV inh: 28%; CHX counter: 30*

How did CCOCCc1nn2c(=O)cc(COC(=O)c3ccccc3NC(=O)c3cccs3)nc2s1 do in these assays?
Sm TGR inh: -1%; FMDV inh: -10%

Results for Cc1ccc(-n2c3nc(=O)[nH]c(=O)c-3cc3cc([N+](=O)[O-])ccc32)cc1 ?
Shiga toxin inh: 2; Sm TGR inh: -13%; FMDV inh: 32µM*; CHX counter: 3

Results for Cn1c(=O)c2c(nc(N/N=C/c3cccs3)n2Cc2ccccc2)n(C)c1=O ?
Shiga toxin inh: -5; Sm TGR inh: 2%; FMDV inh: 25µM*; CHX counter: 2

What do the screens show for `O=C1NC(=S)NC(=O)C1=Cc1cccn1-c1ccc(O)cc1`?
Shiga toxin inh: 31; Sm TGR inh: inconclusive; FMDV inh: 20µM*; CHX counter: -4
